Compounds with a hit are over-represented: about 1.6% of the library has one in this group of screens.
eIF4E-4G inh = eIF4E–eIF4G protein interaction inhibitors, primary screen, biochemical, uHTS, TR-FRET, eIF4GI fragment; inhibition, % at 21.7 µM; hit rate 0.37% among 220,000; AID 782, 2007; Eukaryotic translation initiation factor 4E (Mus musculus) + Eukaryotic translation …; TR-FRET eIF4E-eIF4GI(517-606) binding, 2 h;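 active = inhibition above about 30%, limit read from the data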;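 note: 0% = full FRET control wells and 100% = background wells lacking eIF4GI fragment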
PABP FP inh = PABP poly(A) RNA binding inhibitors, primary screen, biochemical, fluorescence polarization, uHTS; inhibition, % at 35 µM; hit rate 1% among 290,000; Polyadenylate-binding protein 1 (Homo sapiens), P11940; AID 2014, 2009;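 note: calls also rest on retests at 20 µM and on dose response follow-up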
MLLE-PAM2 inh = inhibitors of PABP1 MLLE–PAM2 peptide binding, primary screen, biochemical, fluorescence polarization, FITC-PAM2, GST-MLLE; AID 588489, 2011; hit rate 0.36% among 360,000; inhibition, % at 20 µM; in the data active = inhibition above about 35%, passing the limit was not always enough;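 note: plate controls were DMSO wells with GST-MLLE for no effect and wells lacking GST-MLLE protein for full effect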
eIF4H inh = human eIF4H binding inhibitors, primary screen, translation initiation inhibitor project, biochemical, uHTS, fluorescence polarization. eIF4H fluorescence polarization binding assay. inhibition, % at 35 µM. hit rate 0.94% among 290,000. AID 2012, 2009;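 note: calls also rest on retests at 20 µM and on dose response follow-up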
PERK inhibitor = block of dimerizer-induced PERK translation repression, primary screen, PERK inhibitor project, CHO PERK-DD cells, SEAP luminescence, HTS; CHO PERK-DD fusion, SEAP luminescence translation reporter; Eukaryotic translation initiation factor 2-alpha kinase 3 (Homo sapiens), Q9NZJ5; AID 1416, 2008; inhibition, % at 5.6 µM; hit rate 0.17% among 220,000;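 active = inhibition above the mean inhibition of all tested compounds plus 3 SD, set separately per screening campaign, cut at about 2.9% in these data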;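 note: PERK kinase domain activated by AP20187 dimerizer at 100 nM; 0% = DMSO with dimerizer and 100% = rapamycin at 8.4 µM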
Active calls of the source: *. Unless noted, the rule behind the calls is not given here.

Screening Cc1cccc(N2CCN(C(=O)c3ccccn3)CC2C)c1 (stereo not drawn) returned eIF4E-4G inh 1, PABP FP inh 2.3*, MLLE-PAM2 inh -6, eIF4H inh inconclusive and PERK inhibitor 0.
`Clc1cccc(Cl)c1C1Nc2cccc3cccc(c23)N1` gave PABP FP inh 81*, MLLE-PAM2 inh -32 and eIF4H inh 99*.
Screening O=C(O)Cc1csc(-c2ccccc2)n1 returned eIF4E-4G inh 2, PABP FP inh 53, MLLE-PAM2 inh 3, eIF4H inh 7.1* and PERK inhibitor 2.
Screening Cc1ccc(NC(=O)c2ccc(S(=O)(=O)N3CCCCC3)cc2)nc1 returned MLLE-PAM2 inh -8.
For CCn1c(SCc2ccccc2Cl)nc2nc3c(cc2c1=O)CCCC3 the results were eIF4E-4G inh 4, PABP FP inh 60*, MLLE-PAM2 inh -9, eIF4H inh active and PERK inhibitor 0.
For CCOC(=O)C1CCCN(C(=O)c2ccc(-c3ccc([N+](=O)[O-])cc3)o2)C1 (stereo not drawn) the results were MLLE-PAM2 inh 41*.
Screening CCc1c(C(=O)NNC(=O)Nc2ccc3c(c2)OCO3)csc1C returned PABP FP inh -4, MLLE-PAM2 inh 3 and eIF4H inh -10.
`CC(=O)Nc1ccc(-c2ccnc3c2CC(C)(C(=O)Nc2cccc(Oc4ccccc4)c2)O3)cc1` (stereo not drawn) gave MLLE-PAM2 inh 6.
`CN(c1ccc(OCC(=O)OCC(=O)Nc2ccccc2)cc1)S(=O)(=O)c1cccs1` gave eIF4E-4G inh -4, PABP FP inh 74*, MLLE-PAM2 inh 3, eIF4H inh active and PERK inhibitor 1.
For COCc1cc(=O)n2[nH]c(-c3ccsc3-n3c(C)ccc3C)cc2n1 the results were eIF4E-4G inh 0, PABP FP inh 66*, MLLE-PAM2 inh -34, eIF4H inh 80* and PERK inhibitor 0.
For O=C(c1ccc(N2CCCCS2(=O)=O)cc1)N1CCN(c2ccc(N3CCOCC3)nn2)CC1 the results were eIF4E-4G inh -3, PABP FP inh -9, MLLE-PAM2 inh -8, eIF4H inh -12 and PERK inhibitor 3.0*.
For C[C@@H]1CN([C@@H](C)CO)S(=O)(=O)c2ccc(Br)cc2O[C@@H]1CN(C)S(=O)(=O)c1cn(C)cn1 the results were MLLE-PAM2 inh -3.
Screening CCN(CC)c1ccc(N=Cc2ccc([N+](=O)[O-])o2)cc1 returned eIF4E-4G inh 14, PABP FP inh 1.4*, MLLE-PAM2 inh -17, eIF4H inh 72* and PERK inhibitor 0.
`CCC(=O)N1CCC1(C)C(=O)Nc1ccc2nc(C)ccc2c1` (stereo not drawn) gave MLLE-PAM2 inh 7.
For COc1ccc(C(=O)Nc2ccccc2C(=O)Nc2ccccc2C(=O)O)cc1 the results were PABP FP inh 33, MLLE-PAM2 inh -5 and eIF4H inh -9.
Screening COc1ccc(S(=O)(=O)N2CCCCCC2)cc1NC(=O)CN1C(=O)CNC1=O returned MLLE-PAM2 inh -28.
Screening O=C(N/N=C/c1ccc(OC(=O)c2ccc(Br)cc2)cc1)c1ccncc1 returned PABP FP inh -17, MLLE-PAM2 inh -6 and eIF4H inh 79*.
For Oc1c(Cl)cc(CN2CCOCC2)c2cccnc12 the results were MLLE-PAM2 inh 28.
Screening NC(=O)c1sc(=S)n2c1[nH]c(=O)c1sccc12 returned eIF4E-4G inh -1, PABP FP inh 39, MLLE-PAM2 inh 12, eIF4H inh 4 and PERK inhibitor 1.
Nc1c2c(=O)[nH]c(O)cc2nn1-c1ccccc1 was read as MLLE-PAM2 inh 3.
`O=C(NCc1ccccc1Cl)c1cc(=O)[nH]c2ccccc12` gave PABP FP inh 14, MLLE-PAM2 inh -87 and eIF4H inh 19.
Screening NC(=O)CC(NC(=O)c1cccc(Br)c1)c1ccc(NC2CCCCCCC2)c([N+](=O)[O-])c1 (stereo not drawn) returned PABP FP inh 5, MLLE-PAM2 inh 15 and eIF4H inh -3.
CC(C)(C)OC(=O)N1CCCC1C(=O)NCCc1ccccc1 (stereo not drawn) was read as eIF4E-4G inh 5, PABP FP inh 52*, MLLE-PAM2 inh -152, eIF4H inh 6 and PERK inhibitor 0.
`CC(C)CSC1=NSC2=NC(=O)/C(=C\c3cccs3)C(=N)N12` gave eIF4E-4G inh 1, PABP FP inh 8, MLLE-PAM2 inh -26, eIF4H inh 51* and PERK inhibitor -1.
`O=C(CCN1C(=O)/C(=C\C=C\c2ccccc2)SC1=S)Nc1ccc(C(=O)O)cc1` gave PABP FP inh 49*, MLLE-PAM2 inh -10 and eIF4H inh 68*.
`Cc1ccc(-n2[nH]c(C)c(/C=N/n3c(C)nc4ccccc4c3=O)c2=O)cc1` gave eIF4E-4G inh 1, PABP FP inh 14, MLLE-PAM2 inh 5, eIF4H inh 3 and PERK inhibitor 1.
`O=C(O)CCCCCN1C(=O)/C(=C\c2ccc(-c3ccc(Cl)cc3)o2)SC1=S` gave eIF4E-4G inh 24, PABP FP inh 36*, MLLE-PAM2 inh -125, eIF4H inh 54* and PERK inhibitor 0.
Screening Cc1ccccc1OCC(O)COc1ccccc1C returned MLLE-PAM2 inh 9.
Screening Cc1nn(C)c(C(=O)NC(=S)Nc2ccc([N+](=O)[O-])cc2)c1Cl returned PABP FP inh 3, MLLE-PAM2 inh 40* and eIF4H inh -7.
For CCCNC(=O)c1cc(C2CCCN(C(=O)c3cc(F)ccc3C)C2)on1 (stereo not drawn) the results were MLLE-PAM2 inh 0.
Screening Cc1noc(C)c1COc1ccccc1C(=O)N(C)Cc1ccco1 returned MLLE-PAM2 inh -2.

Bioassay records as filed in PubChem BioAssay.
